Assay outcomes as filed in PubChem BioAssay.
Most compounds without a hit are left out; they make up all but 14% or so of the library.
Giardia FBPA inh: blocks Giardia fructose-bisphosphate aldolase activity; A8B2U2; purified Giardia FBPA; Potency, µM (doses to about 59.6 µM), for inactives: at the highest dose activity, negative = inhibition, most hits filed as inhibitors; 0.71% of 290,000 active; further: potency means the concentration at half of the fitted maximal effect; nearly all actives have a fitted effect of over 55% in size
Target sequence (A8B2U2 whole entry, looked up): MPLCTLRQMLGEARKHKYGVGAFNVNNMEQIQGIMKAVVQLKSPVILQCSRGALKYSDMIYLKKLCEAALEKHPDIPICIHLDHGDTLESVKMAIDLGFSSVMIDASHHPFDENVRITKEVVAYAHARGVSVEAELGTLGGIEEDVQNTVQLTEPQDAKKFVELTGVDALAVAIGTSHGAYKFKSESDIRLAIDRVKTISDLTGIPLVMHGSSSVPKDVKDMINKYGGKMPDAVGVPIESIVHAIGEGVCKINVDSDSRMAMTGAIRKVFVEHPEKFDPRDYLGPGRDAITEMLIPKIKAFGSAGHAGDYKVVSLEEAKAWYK
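40 nM FBPA preincubated 10 min at RT with compound (up to 57.5 uM final), then substrate plus GAPDH/TPI/NAD/arsenate coupling and diaphorase/resazurin added. Fluorescence read after 20 min at RT, 525/598 nm.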
HCMV inh: inhibitors of human cytomegalovirus; HFF cells, HCMV-luciferase reporter, 72 h; hits give low values; activity change, negative = inhibition, % at 57.5 µM; 4.5% of 410,000 active; in the data active means activity change below about -60%; inconclusive means no clear call, values can overlap the other calls; inactive means above about -39%
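Inhibition of viral replication was scored as loss of reporter luminescence in HFFs infected with HCMV-luciferase (MOI 1 PFU/cell) for 72 h; compounds tested at 2 doses, normalized to buffer and Salinomycin controls.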
Sm TGR inh: S. mansoni TGR enzyme inhibition; purified TGR, DTNB reduction, TNB absorbance 405 nm; 3% of 360,000 active; AID 485364; Potency, µM (top dose mostly 114 µM), for the others: at the highest dose activity change, negative = inhibition, most hits filed as inhibitors; further: potency means the concentration at half of the fitted maximal effect; nearly all actives have a fitted effect of over 60% in size
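Kinetic colorimetric format: TGR-catalysed, NADPH-driven DTNB reduction monitored via TNB absorbance. Enzyme dispensed at 20 nM; compound exposure 15 min at room temperature before reaction start.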
Pf growth 96h: inhibits malaria parasite growth, 96 h; P. falciparum luciferase reporter growth, 96 h; Potency, µM (doses to about 28.7 µM), for inactives: top-dose activity change, negative = inhibition, usual class: inhibitors; 6.9% of 320,000 active; AID 504834; further: potency means the concentration at half of the fitted maximal effect
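Compounds incubated with erythrocytes infected by luciferase-expressing P. falciparum (2% hematocrit, 0.05% parasitemia final) for 96 hours, 37 C in 5% CO2. Growth inhibition scored as decreased luciferase luminescence.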
Pf growth 48h: P. falciparum growth inhibition at 48 hours (one generation) | P. falciparum luciferase growth in erythrocytes, 48 h | Potency, µM (series often up to 28.7 µM), without a hit: at the top dose activity change, negative = inhibition, most hits filed as inhibitors | 5.9% of 310,000 active | AID 504832; further: potency means the concentration at half of the fitted maximal effect
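In quantitative HTS format, infected erythrocytes bearing luciferase-reporter parasites were treated for a single generation at 37 C. Luminescence after adding detection reagent served as the growth measure.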
Starred values were filed as active, the others as inactive; ? = inconclusive; . = no result shown; [ ] = another dose, or the depositor's remark. Unless noted, the call rests on the fitted dose curve; in most records, active means well fitted curve in the direction sought with a large enough effect; inconclusive means small, poorly fitted or top-dose-only effect, or another doubt; inactive means no such curve, though single readings can be large; an effect the other way counts as inactive or inconclusive. On the % scale 0 is the no-effect control and ±100 the full control effect.

SMILES	Giardia FBPA inh	HCMV inh	Sm TGR inh	Pf growth 96h	Pf growth 48h
COC(=O)N[C@@H](c1cccc(F)c1)[C@@H](C)[N+](=O)[O-]	0%	.	.	.	.
Cc1ccc([N+](=O)[O-])cc1S(=O)(=O)n1ccnc1C	5%	-19	-33%	2%	5.2µM*
COc1ccc(C(CNC(=O)COc2cccc(C(F)(F)F)c2)N2CCCC2)cc1 (stereo unspecified)	.	-9	-4%	12µM*	10µM*
CCOc1cc(/C=C2\COc3ccccc3C2=O)ccc1OCC(=O)N(C)C	6%	47	?	?	15µM*
Cc1ccc2nc(C(=O)N3CCCC(Nc4ccc(F)cc4)C3)cn2c1 (stereo unspecified)	.	.	-8%	68%	42%
CC(C)(C)n1ncc2c(=O)n(CC(=O)NC3CCCCC3)cnc21	8%	12	0%	.	94%
O=C(CSc1ncn[nH]1)Nc1ccccc1C(=O)O	-10%	23	-27%	2.9µM*	10%
Cc1ccc(C)c(Nc2nn3c(=O)c4ccc(C(=O)NCc5cccnc5)cc4nc3s2)c1	-12%	4	7%	-4%	5%
Cc1cccc2sc(N(CCCN(C)C)C(=O)c3ccc(S(=O)(=O)N4CCc5ccccc5C4)cc3)nc12	-10%	-100*	-8%	?	9.3µM*
CCCCCCCCC#CCC#CCC#CCCCC(=O)O	5%	.	.	.	.
Cn1cccc1C(=O)N1CCC2(CCCN(Cc3ccncc3)C2)CC1	5%	.	.	.	.
O=C(Nc1ccc(Cl)cc1)c1cccc(S(=O)(=O)Nc2ccccn2)c1	7%	?	-19%	13µM*	12%
O=C(CSc1nnc(-c2ccc3c(c2)OCO3)o1)Nc1ncc(Cl)cc1Cl	0%	-61*	2%	?	17%
CCOC(=O)N1CCN(C(=O)CSCC(=O)Nc2nc(-c3ccc(-c4ccccc4)cc3)cs2)CC1	-2%	-77*	-14%	10µM*	?
O=S(=O)(c1ccc(F)c(F)c1F)N1CCN(C(=S)Nc2ccccc2)CC1	0%	17	2%	?	2.3µM*
CCc1c(-c2ccccc2F)ncn1Cc1cccc(-c2ccccc2)c1	.	-71*	.	.	.
COc1ccc(N2C(=O)c3cccc4c(N(C)CCO)ccc(c34)C2=O)cc1	4%	-28	?	22%	10µM*
CCOc1ccccc1-c1cc(C(=O)N/N=C/c2ccc(O)c(OC)c2)c2ccccc2n1	7%	-33	-1%	-7%	?
O=C(NCCNC(=O)c1ccc([N+](=O)[O-])cc1)c1ccncc1	0%	?	-1%	?	19%
FC(F)(F)c1ccc(N2CCN(Cc3ccc4c(c3)OCO4)CC2)nc1	-5%	-64*	-15%	27%	5%
Cc1ccc(-c2nc(CS(=O)(=O)CC(=O)N3CCc4ccccc4C3)c(C)o2)cc1	-11%	-10	25µM*	13µM*	-18%
CC1=CC(=O)C2=C(C)CC[C@H]3[C@H](C)C(=O)O[C@@H]3C12 (stereo partly specified)	13%	.	.	.	.
O=c1n(Cc2ccc(F)cc2Cl)c2ccccc2c2nc(-c3ccccc3)nn12	.	-16	-4%	.	.
CC(C)c1ccc(C(=O)NNC(=O)C2C3CCC(C3)C2C(=O)O)cc1 (stereo unspecified)	.	.	-29%	197%	103%
COc1ccc(C(CNC(=O)c2ccc(C)c(S(=O)(=O)Nc3ccccc3OC)c2)N2CCCC2)cc1 (stereo unspecified)	6%	-23	-11%	?	4.1µM*
SMILES	Giardia FBPA inh	HCMV inh	Sm TGR inh	Pf growth 96h	Pf growth 48h
CCN(CC)c1ccc(C2C3CCCCC3(O)CCN2C(=O)c2cccs2)cc1 (stereo unspecified)	-13%	15	3%	12µM*	?
Cc1ccc(NC(=S)NNc2ncc(C(F)(F)F)cc2Cl)cc1	9%	-26	6%	10µM*	?
Cc1cccc(C(=O)Nc2cc(Cl)ccc2-n2cncn2)c1[N+](=O)[O-]	.	-3	-19%	47%	12%
O=C(CSc1ccccn1)N1CCN(c2ccccc2)CC1	-10%	38	-17%	.	33%
COc1cc(C=O)ccc1OCCSc1ccc(Cl)cc1	1%	1	2%	33%	50%
CC(=O)C1=C(c2ccc(Cl)c(Cl)c2)N(C(C)=O)n2cnnc2S1	.	-99*	10µM*	.	.
